Assay [1] in a line: antimalarial activity against Dd2 strain (AID 2302;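 active means growth inhibition above 50% at the single 2 µM test dose, taken to imply half-maximal potency below 2 µM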;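 further: 0% = DMSO untreated growth and 100% = chloroquine plus artemisinin killed control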). As to conditions: P. falciparum Dd2 in RBCs, LDH growth readout, 72 h; at 2 µM; stronger effect = higher value.
Assay [2] can be described thus: human hepatoma cell viability loss – ATP luminescence, cytotoxicity control for P. falciparum antimalarial project, primary screen (AID 2303;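 active means inhibition above 50%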;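 further: 0% = DMSO wells and 100% = digitonin-killed cells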). The note with it: HepG2 viability, 24-48 h, at 10 µM, stronger effect = higher value.
The target of assay [3] is L-lactate dehydrogenase (Plasmodium falciparum (isolate CDC / Honduras)) (UniProt Q27743). In words: PfLDH activity inhibition – cell lysate, 3D7 strain, counter-screen for P. falciparum growth inhibition project (AID 2304).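 Further: 0% = vehicle and 100% = reference inhibitor.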 The note with it: P. falciparum 3D7 crude extract, LDH APAD/NBT absorbance; at 2 µM; stronger effect = higher value. A general note: The purpose of a counterscreen is to sort out artefacts and off-target activity.
Chain of L-lactate dehydrogenase (Plasmodium falciparum (isolate CDC / Honduras)) (Q27743 whole entry, looked up): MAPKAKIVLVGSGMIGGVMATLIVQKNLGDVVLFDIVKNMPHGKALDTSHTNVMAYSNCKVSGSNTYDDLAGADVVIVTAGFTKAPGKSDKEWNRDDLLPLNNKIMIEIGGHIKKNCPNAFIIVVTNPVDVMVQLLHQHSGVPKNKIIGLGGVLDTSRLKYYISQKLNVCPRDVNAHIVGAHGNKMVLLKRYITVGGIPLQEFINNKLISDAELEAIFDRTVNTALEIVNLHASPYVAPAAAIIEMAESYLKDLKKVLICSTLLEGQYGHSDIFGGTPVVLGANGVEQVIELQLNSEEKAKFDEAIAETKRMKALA

Assay [4] in a line: inhibition of 3D7 malaria parasite growth – strain 3D7 (AID 2306).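 Further: 0% = DMSO wells and 100% = chloroquine plus artemisinin control wells.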 As to conditions: P. falciparum 3D7 erythrocytic growth, LDH absorbance, 72 h; at 2 µM; stronger effect = higher value.
In assay [5] the target is Calcium-dependent protein kinase 1 (Plasmodium falciparum (isolate 3D7)) (UniProt P62344). Nature of the assay: PfCDPK1 kinase inhibitors, biochemical, TCAMS library (AID 1159585; cut-off not given, nearly all actives have IC50 up to about 0.98 µM;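 further: inhibitors leave more ATP so luminescence rises with inhibition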). The note with it: recombinant PfCDPK1, Kinase-Glo ATP depletion luminescence. Background: Kinase-Glo reads ATP consumption through a luciferase reaction.
Chain of Calcium-dependent protein kinase 1 (Plasmodium falciparum (isolate 3D7)) (P62344 whole entry, looked up): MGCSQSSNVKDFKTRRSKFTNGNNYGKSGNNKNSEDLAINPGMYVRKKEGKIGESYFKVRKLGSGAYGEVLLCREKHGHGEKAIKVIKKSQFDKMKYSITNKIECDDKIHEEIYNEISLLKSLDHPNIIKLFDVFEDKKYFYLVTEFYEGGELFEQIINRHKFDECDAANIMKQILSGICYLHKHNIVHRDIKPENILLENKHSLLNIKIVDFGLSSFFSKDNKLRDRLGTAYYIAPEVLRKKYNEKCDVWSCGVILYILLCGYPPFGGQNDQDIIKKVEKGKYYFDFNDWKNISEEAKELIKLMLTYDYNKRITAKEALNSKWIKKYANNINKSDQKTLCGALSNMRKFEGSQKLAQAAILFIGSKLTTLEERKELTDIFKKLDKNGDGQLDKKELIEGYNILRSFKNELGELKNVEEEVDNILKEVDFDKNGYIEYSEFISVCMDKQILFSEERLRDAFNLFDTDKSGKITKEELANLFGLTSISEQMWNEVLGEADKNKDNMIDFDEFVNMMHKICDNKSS
In assay [6] the target is Plasmodium falciparum protein kinase 6 (PK6, PF3D7_1337100) (UniProt Q8IDW1). In words: PfPK6 kinase inhibitors, biochemical, TCAMS library (AID 1159586). As to conditions: recombinant PfPK6, Kinase-Glo ATP depletion luminescence.
Chain of Plasmodium falciparum protein kinase 6 (PK6, PF3D7_1337100) (Q8IDW1 1-305): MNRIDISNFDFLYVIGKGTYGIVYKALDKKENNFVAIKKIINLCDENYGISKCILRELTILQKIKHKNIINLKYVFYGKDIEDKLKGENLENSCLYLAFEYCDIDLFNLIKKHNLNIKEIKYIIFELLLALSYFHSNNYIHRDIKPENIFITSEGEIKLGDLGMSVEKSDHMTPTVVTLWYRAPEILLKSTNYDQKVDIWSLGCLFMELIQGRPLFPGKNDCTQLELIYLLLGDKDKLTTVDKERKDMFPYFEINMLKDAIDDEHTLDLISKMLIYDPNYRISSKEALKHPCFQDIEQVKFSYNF
The target of assay [7] is Protein kinase 7 (PK7), Plasmodium falciparum 3D7 (PF3D7_0213400) (UniProt Q7YTF7). Nature of the assay: inhibition of Plasmodium PK7 catalytic activity – biochemical, TCAMS antimalarial set, Kinase-Glo luminescence (AID 1159587). As to conditions: recombinant PfPK7, Kinase-Glo ATP depletion luminescence.
Chain of Protein kinase 7 (PK7), Plasmodium falciparum 3D7 (PF3D7_0213400) (Q7YTF7 1-343): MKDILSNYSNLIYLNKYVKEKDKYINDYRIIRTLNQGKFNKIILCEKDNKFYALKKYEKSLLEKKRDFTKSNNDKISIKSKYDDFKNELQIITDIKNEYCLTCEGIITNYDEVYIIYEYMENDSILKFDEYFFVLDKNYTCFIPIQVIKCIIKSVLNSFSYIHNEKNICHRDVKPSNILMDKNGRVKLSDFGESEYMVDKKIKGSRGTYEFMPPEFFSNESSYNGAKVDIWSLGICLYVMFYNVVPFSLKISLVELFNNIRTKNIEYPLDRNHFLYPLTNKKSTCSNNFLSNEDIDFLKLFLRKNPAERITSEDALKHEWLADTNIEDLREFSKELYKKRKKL
In assay [8] the target is Calcium-dependent protein kinase 4 (Plasmodium falciparum (isolate 3D7)) (UniProt Q8IBS5). In words: PfCDPK4 kinase inhibitors, biochemical, TCAMS library (AID 1159588; cut-off not given, nearly all actives have IC50 up to about 0.91 µM). The note with it: recombinant PfCDPK4, Kinase-Glo ATP depletion luminescence.
Chain of Calcium-dependent protein kinase 4 (Plasmodium falciparum (isolate 3D7)) (Q8IBS5 whole entry, looked up): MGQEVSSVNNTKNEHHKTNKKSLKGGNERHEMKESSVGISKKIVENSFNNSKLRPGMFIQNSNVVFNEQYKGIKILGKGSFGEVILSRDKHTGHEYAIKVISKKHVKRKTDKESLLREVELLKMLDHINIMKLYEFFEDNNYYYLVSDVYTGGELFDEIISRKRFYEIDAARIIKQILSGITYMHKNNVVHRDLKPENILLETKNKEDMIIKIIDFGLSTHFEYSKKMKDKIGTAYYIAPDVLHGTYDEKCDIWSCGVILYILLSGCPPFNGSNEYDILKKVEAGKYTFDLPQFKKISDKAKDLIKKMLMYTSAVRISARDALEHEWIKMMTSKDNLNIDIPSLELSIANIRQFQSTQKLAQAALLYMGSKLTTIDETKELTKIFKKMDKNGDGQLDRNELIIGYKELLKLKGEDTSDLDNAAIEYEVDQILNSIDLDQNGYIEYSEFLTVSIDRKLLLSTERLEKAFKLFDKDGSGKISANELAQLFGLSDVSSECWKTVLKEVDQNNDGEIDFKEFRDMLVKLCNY

Each structure is given as a SMILES string. Values without a mark were called inactive. For some of these results: Entries with a potency or affinity are not part of this list. Active and inactive are the calls of the source. Unless noted, how the calls were made is not given here.

For `CCOC(=O)/C(=N\OC(C)(C)C(=O)NCc1ccc(O)c(O)c1)c1csc(NC(c2ccccc2)(c2ccccc2)c2ccccc2)n1`, the growth inhibition in assay [1] is 99% (active); in assay [4] it was 100% (active). Moreover, the results for the inhibition in assay [2] and in assay [3] were 13% and -3%, respectively. The outcome in assay [5], in assay [6], in assay [7] and in assay [8] was inactive.

Take `COc1cc(OC)c(OC)cc1C=NNc1cc(C)nc2ccccc12`: the growth inhibition in assay [1] is 95% (active); in assay [4], 100% (active). In addition, the results for the inhibition in assay [2] and in assay [3] were 5% and 0%, respectively. The result in assay [5], in assay [6], in assay [7] and in assay [8] was inactive.

Take `COc1ccc2nccc([C@@H](O)CN3CCC(NCc4cc5cc(OC(F)(F)F)ccc5[nH]4)CC3)c2c1`: the results for the growth inhibition in assay [1] and in assay [4] were 82% (active) and 100% (active), respectively. In addition, the inhibition (as a rule, the drop in the measured response relative to a control, in per cent) in assay [2] was 49%; in assay [3], 2%. Moreover, the outcome in assay [5], in assay [6], in assay [7] and in assay [8] was inactive.

For the compound `COc1ccc(C(=O)CCc2ccc(O)cc2)cc1`, the growth inhibition in assay [1] is 90% (active); in assay [4], 96% (active). Moreover, the inhibition is -2% in assay [2] and 4% in assay [3]. Further, the outcome in assay [5], in assay [6], in assay [7] and in assay [8] was inactive.

Regarding `c1cc(CNCc2ccc3c(c2)OCO3)cc(-c2cccc(CNc3ccc4ncccc4c3)c2)c1`, the growth inhibition was 27% in assay [1] and 98% (active) in assay [4]. Besides, the inhibition in assay [2] was 18%; in assay [3], -4%. Moreover, the result in assay [5], in assay [6], in assay [7] and in assay [8] was inactive.

Take `CC(=O)c1ccc(-n2ccnc2)cc1`: the figures for the growth inhibition in assay [1] and in assay [4] were -1% and 92% (active), respectively. For the same compound, the results for the inhibition in assay [2] and in assay [3] were -4% and -3%, respectively. Besides, the outcome in assay [5], in assay [6], in assay [7] and in assay [8] was inactive.

For the compound `CN1CCCC(OC(=O)c2ccccc2)C1` (stereo not given), the growth inhibition in assay [1] is -2%; in assay [4] it was 100% (active). Moreover, the inhibition in assay [2] is 4%; in assay [3], -5%. Besides, the result in assay [5], in assay [6], in assay [7] and in assay [8] was inactive.

On to `Cc1ccc2c(c1)NC[C@@]21CCN(C[C@@H](O)C2CCN(c3cc(C#N)ccn3)CC2)C[C@@H]1C`, for which the growth inhibition is 79% (active) in assay [1] and 90% (active) in assay [4]. Also, the inhibition in assay [2] was 28%; in assay [3] it was -2%. The outcome in assay [5], in assay [6], in assay [7] and in assay [8] was inactive.

Turning to `Cc1cc(OCCCN2CCC(NS(=O)(=O)c3cccc(Br)c3)C2)c2ccccc2n1` (stereo not given), the growth inhibition was 40% in assay [1] and 86% (active) in assay [4]. In addition, the inhibition in assay [2] was 13%; in assay [3], 3%. In addition, the result in assay [5], in assay [6], in assay [7] and in assay [8] was inactive.

In the case of `CCCCCCN1CCC(NCc2ccc(CN(C)C)cc2)CC1`, the growth inhibition is 26% in assay [1] and 92% (active) in assay [4]. For the same compound, the results for the inhibition in assay [2] and in assay [3] were 18% and 1%, respectively. The outcome in assay [5], in assay [6], in assay [7] and in assay [8] was inactive.

As for `CCC(C)NS(=O)(=O)c1ccc2nc(Nc3cccc(SC)c3)n(C(C)C(C)C)c2c1` (stereo not given), the growth inhibition is 70% (active) in assay [1] and 94% (active) in assay [4]. Moreover, the inhibition is -1% in assay [2] and 2% in assay [3]. Besides, the outcome in assay [5], in assay [6], in assay [7] and in assay [8] was inactive.

For the compound `Nc1nccc2ccc(-c3ccncc3)cc12`, the growth inhibition in assay [1] was 95% (active); in assay [4], 96% (active). In addition, the figures for the inhibition in assay [2] and in assay [3] were 19% and 5%, respectively. The outcome in assay [5], in assay [6], in assay [7] and in assay [8] was inactive.

As to `COc1cc(C(C)C)ccc1C1CCN(CCCCNC(=O)c2ccc(NC(=O)c3ccc(Cl)cc3)cc2)CC1`, the growth inhibition in assay [1] was 99% (active); in assay [4], 98% (active). Besides, the inhibition in assay [2] was 100% (active); in assay [3] it was 3%. Besides, the result in assay [5], in assay [6], in assay [7] and in assay [8] was inactive.

`Cc1cc(NN=Cc2ccc(F)cc2)c2cc(F)ccc2n1`: the growth inhibition is 61% (active) in assay [1] and 101% (active) in assay [4]. The inhibition is 6% in assay [2] and -4% in assay [3]. The result in assay [5], in assay [6], in assay [7] and in assay [8] was inactive.

On to `O=C(Nc1cccc(-c2cccc(-c3nc4ccc(C(F)(F)F)cc4[nH]3)c2)c1)c1cccnc1Cl`, for which the growth inhibition was 58% (active) in assay [1] and 95% (active) in assay [4]. Further, the inhibition in assay [2] was 56% (active); in assay [3], 1%. For the same compound, the result in assay [5], in assay [6], in assay [7] and in assay [8] was inactive.

In the case of `CCCCNc1c(C(=O)OCC)c(C)nc2c1[nH]c1ccccc12`, the growth inhibition in assay [1] was 58% (active); in assay [4] it was 100% (active). In addition, the inhibition in assay [2] is -3%; in assay [3], 3%. Moreover, the outcome in assay [5], in assay [6], in assay [7] and in assay [8] was inactive.

`O=C(Nc1ccc2c(c1)CCN(C1CCC1)CC2)c1ccc(-c2cn3ccccc3n2)cc1`: the growth inhibition in assay [1] is 42%; in assay [4] it was 102% (active). The inhibition was 13% in assay [2] and 2% in assay [3]. In addition, the outcome in assay [5], in assay [6], in assay [7] and in assay [8] was inactive.

With `CC1CCN(C(=O)CSc2nc(-c3ccc(C(C)C)cc3)no2)CC1`, the growth inhibition is 84% (active) in assay [1] and 98% (active) in assay [4]. Moreover, the inhibition in assay [2] was -1%; in assay [3], 2%. For the same compound, the result in assay [5], in assay [6], in assay [7] and in assay [8] was inactive.

For `CO/C(=C\C=C\c1cc2cc(Cl)c(Cl)cc2[nH]1)C(=O)NCCCN1CCN(c2cccc(Cl)c2)CC1`, the growth inhibition is 77% (active) in assay [1] and 100% (active) in assay [4]. Further, the figures for the inhibition in assay [2] and in assay [3] were 58% (active) and 3%, respectively. Moreover, the outcome in assay [5], in assay [6], in assay [7] and in assay [8] was inactive.

With `CC(C)(C)c1ccc(CN2CCC(CNC(=O)c3cc(-c4cccc(F)c4)cs3)C2)cc1` (stereo not given), the values for the growth inhibition in assay [1] and in assay [4] were 55% (active) and 100% (active), respectively. For the same compound, the values for the inhibition in assay [2] and in assay [3] were 32% and 3%, respectively. The result in assay [5], in assay [6], in assay [7] and in assay [8] was inactive.

For the origin of these results see PubChem BioAssay.
